Compound activity as filed in PubChem BioAssay.
Pol beta inh: blocks human DNA polymerase beta activity; P06746; Pol beta primer extension/strand displacement, fluorescence kinetic; Potency, µM (titrated, usually from 114 µM), for inactives: at the highest dose activity change, negative = inhibition, actives largely listed as inhibitors; 340,000 tested, 1.3% active; also: % is scaled to controls: 0 for no effect and ±100 for the full control effect
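Pol beta (10 nM) and compounds were preincubated 15 min at room temperature, then 50 nM substrate (final) started primer extension/strand displacement. Reads were taken at 0 and 10 min; concentration-response data were fitted to a four-parameter Hill equation.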
POLK inh: inhibitors of human DNA polymerase kappa; Q9UBT6; Potency, µM (top dose mostly 107 µM), for inactives: top-dose activity, negative = inhibition, hits mostly inhibitors; 400,000 tested, 0.53% active; purified Pol kappa, fluorescent DNA synthesis assay, 10 min; also: % is scaled to controls: 0 for no effect and ±100 for the full control effect
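Here, compound and 10 nM enzyme are combined for 15 min at room temperature; adding 50 nM substrate (final) starts DNA synthesis, tracked by fluorescence at 0 and 10 min against buffer-only wells.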
L3MBTL1 inh: L3MBTL1 (human) inhibition; Q9Y468; AlphaScreen L3MBTL1–H3K9me1 peptide binding; Potency, µM (series often up to 57.1 µM), for inactives: top-dose activity, negative = inhibition, most hits filed as inhibitors; 230,000 tested, 0.66% active; AID 485360; also: % is scaled to controls: 0 for no effect and ±100 for the full control effect; nearly all actives have a fitted effect of over 60% in size
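AlphaScreen assay: L3MBTL1 (50 nM final) was preincubated 30 min at room temperature with biotinylated H3(1-15)K9me1 peptide (75 nM final), then 30 min with library compounds; streptavidin donor and nickel chelate acceptor beads (10 ug/mL final) added, 30 min dark.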
Pol iota inh: inhibitors of human DNA polymerase iota; Potency, µM (series often up to 115 µM), for the others: at the top dose activity, negative = inhibition, actives largely listed as inhibitors; Pol iota fluorescent replication assay, 10 min; 390,000 tested, 1% active
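Pol iota at 10 nM preincubated 15 min with compounds at room temperature; reaction started with fluorescent substrate, 50 nM final. Fluorescence read kinetically at 0 and 10 min; buffer-only wells as negative control.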
Pol eta inh: DNA polymerase eta (human) inhibition; Q9Y253; recombinant Pol eta, fluorescent DNA replication assay; Potency, µM (doses to about 114 µM), inactives show top-dose activity change, negative = inhibition, usual class: inhibitors; 390,000 tested, 1.2% active; AID 588591; also: % is scaled to controls: 0 for no effect and ±100 for the full control effect
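Fluorescent replication assay: 50 nM final substrate added after a 15 min room-temperature compound preincubation with 10 nM enzyme. Signal taken at 0 min and again at 10 min.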
WRN helicase inh: WRN helicase (human) inhibition; Q14191; WRN helicase unwinding, fluorescent forked duplex, kinetic; Potency, µM (doses to about 114 µM), inactives show top-dose activity change, negative = inhibition, most hits filed as inhibitors; 360,000 tested, 0.46% active; also: % is scaled to controls: 0 for no effect and ±100 for the full control effect; nearly all actives have a fitted effect of over 55% in size
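Kinetic fluorescence helicase assay: unwinding of a quenched forked DNA duplex (100 nM final) with 2 mM ATP final raises red fluorescence (525/598 nm). Compounds sat 15 min at room temperature with 20 nM WRN beforehand.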
* = called active by the depositor; [ ] = another dose, or the depositor's remark. This is a sample that favours compounds with a hit; in the whole collection about 2.5% have one here. Calls follow the shape of the dose curve; as a rule, active = well fitted curve in the direction sought with a large enough effect; inconclusive = small, poorly fitted or top-dose-only effect, or another doubt; inactive = no such curve, though single readings can be large; an effect the other way counts as inactive or inconclusive. Potency is read from the fitted curve at half-maximal effect.

CC(=O)Nc1cccc(-c2nc3ccccc3[nH]2)c1 was read as Pol beta inh 12%, POLK inh -4%, Pol iota inh 120%, Pol eta inh -14% and WRN helicase inh 0%.
For O=C(Nc1nc(-c2cccs2)c(C(=O)C(F)(F)F)s1)c1ccco1 the results were Pol beta inh 2%, POLK inh 0%, L3MBTL1 inh -1%, Pol iota inh -7%, Pol eta inh -14% and WRN helicase inh -4%.
`Cc1ccccc1N1CC(C(=O)Nc2nnc(SCC(=O)Nc3nccs3)s2)CC1=O` (stereo not drawn) gave Pol beta inh 50µM*, POLK inh -26%, L3MBTL1 inh -3%, Pol iota inh inconclusive, Pol eta inh inconclusive and WRN helicase inh -29%.
Cc1ccc(-n2nc(C)c3c2OC(N)=C(C#N)C3c2ccoc2)cc1 (stereo not drawn) was read as Pol beta inh 28µM*, POLK inh -17%, L3MBTL1 inh inconclusive, Pol iota inh 20µM*, Pol eta inh -1% and WRN helicase inh -29%.
O=C(COC(=O)c1ccc([N+](=O)[O-])s1)Nc1ccc(Cl)cn1 was read as Pol beta inh inconclusive, POLK inh -25%, L3MBTL1 inh inconclusive, Pol iota inh inconclusive, Pol eta inh -14% and WRN helicase inh -9%.
Screening CC(C)N1C(=O)S/C(=C/c2ccc(Sc3nc4ccccc4[nH]3)o2)C1=O returned Pol beta inh -26%, POLK inh -24%, L3MBTL1 inh 0%, Pol iota inh 8%, Pol eta inh -20% and WRN helicase inh -21%.
For N#Cc1ccccc1Cn1nnc2c(=O)[nH]c(C3CCCN(S(=O)(=O)c4ccc(F)cc4)C3)nc21 (stereo not drawn) the results were Pol beta inh 11%, POLK inh -6%, Pol iota inh -7% and Pol eta inh -2%.
`CCN(CC)N=Nc1ccc(S(N)(=O)=O)cc1` gave Pol beta inh 0%, POLK inh -19%, L3MBTL1 inh -15%, Pol iota inh 13%, Pol eta inh -14% and WRN helicase inh -3%.
For CCN(CC)CCCN1C=C2C(=O)C(C)(OC(=O)CCC(=O)OC)C(=O)C(Br)=C2C=C1c1ccc(OC)cc1 (stereo not drawn) the results were POLK inh inconclusive, Pol iota inh inconclusive, Pol eta inh 40µM* and WRN helicase inh -6%.
For Cc1ccccc1NC(=O)Cn1nnc(S(=O)(=O)c2ccc(C(C)(C)C)cc2)c1N the results were Pol beta inh 32µM*, POLK inh -32%, L3MBTL1 inh -13%, Pol iota inh inconclusive, Pol eta inh 1% and WRN helicase inh -12%[11.6 µM].
For COc1ccc(-c2ccc(Nc3ccc(C(=O)N4CCOCC4)cc3)nn2)cc1OC the results were Pol beta inh 28µM*, POLK inh -42%, L3MBTL1 inh 1%, Pol iota inh inconclusive, Pol eta inh -10% and WRN helicase inh -18%.
Screening CCS(=O)(=O)c1ccc2oc(Nc3ccc(OC)cc3)nc2c1 returned Pol beta inh -11%, POLK inh -2%, Pol iota inh 29%, Pol eta inh -25% and WRN helicase inh -14%.
COc1cc(C=C2C(=O)c3ccccc3C2=O)ccc1O was read as Pol beta inh -3%, POLK inh -19%, L3MBTL1 inh inconclusive, Pol iota inh inconclusive, Pol eta inh -4% and WRN helicase inh -7%.
For O=C(N/N=C/c1ccccc1Cl)c1ccncc1 the results were Pol beta inh 71%, POLK inh -7%, L3MBTL1 inh 9%, Pol iota inh -12%, Pol eta inh 5% and WRN helicase inh 8%.
`Cc1nnc(N(C)C(=O)c2cccnc2)s1` gave Pol beta inh 2%, POLK inh -3%, L3MBTL1 inh -9%[11.4 µM], Pol iota inh 6%, Pol eta inh 8% and WRN helicase inh -3%.
Screening CC(=O)c1ccc(S(=O)(=O)Nc2ccc(-c3ccc(N4CCCCC4)nn3)cc2)cc1 returned Pol beta inh inconclusive, POLK inh -15%[60.1 µM], Pol iota inh inconclusive and Pol eta inh 79µM*.
CC1=NN(c2ccccc2)C(=O)/C1=C/c1cccs1 was read as Pol beta inh 2%, POLK inh -3%, L3MBTL1 inh inconclusive, Pol iota inh 1.3µM*, Pol eta inh -13% and WRN helicase inh inconclusive.
`COc1cccc(NS(=O)(=O)c2ccc3[nH]cc(C(=O)NC(C)c4ccccc4)c(=O)c3c2)c1` (stereo not drawn) gave Pol beta inh 40µM*, POLK inh inconclusive, Pol iota inh 89µM* and Pol eta inh inconclusive.
O=C(O)CCN1C(=O)/C(=C/c2ccc(-c3nc4ccccc4s3)o2)SC1=S was read as Pol beta inh 25µM*, POLK inh inconclusive, L3MBTL1 inh -19%, Pol iota inh inconclusive, Pol eta inh 3.2µM* and WRN helicase inh inconclusive.
Screening O=C(O)CC1(CC(=O)Nc2ccccc2N2CCOCC2)CCCC1 returned Pol beta inh 10µM*, POLK inh -3%, L3MBTL1 inh 9%, Pol iota inh 28%, Pol eta inh -16% and WRN helicase inh 7%.
For CCOc1ccc(CCNC(=O)Cn2c(=O)c3cccn3c3cccnc32)cc1 the results were Pol beta inh 100µM*, POLK inh -15%, Pol iota inh 11%, Pol eta inh -21% and WRN helicase inh -20%.
For CCOC(=O)c1cc2c(=O)n3ccccc3nc2n(Cc2ccco2)c1=NC(=O)c1ccc(OCC)cc1 the results were Pol beta inh 20%, POLK inh -37%, Pol iota inh inconclusive and Pol eta inh -5%.
For O=C1c2sccc2-c2cccc3cccc1c23 the results were Pol eta inh -21% and WRN helicase inh 3%.
For O=S(=O)(C/C(=C/CO)S(=O)(=O)c1ccccc1)c1ccccc1 the results were Pol beta inh 10%, POLK inh 4%, L3MBTL1 inh 1%, Pol iota inh 22µM*, Pol eta inh -20% and WRN helicase inh -28%.
Cc1ccccc1OCC(=O)Nc1ccc2c(c1)OCO2 was read as Pol beta inh 20%, POLK inh -5%, L3MBTL1 inh -5%, Pol iota inh 23%, Pol eta inh -21% and WRN helicase inh -6%.
Screening Nc1nnnn1CC(=O)N/N=C/c1cc([N+](=O)[O-])ccc1O returned Pol beta inh 0%, POLK inh 0%, L3MBTL1 inh 0.16µM*, Pol iota inh 6%, Pol eta inh -2% and WRN helicase inh -6%.
Screening COc1ccc(S(=O)(=O)Nc2cccc(S(=O)(=O)N3CCCCCC3)c2)cc1 returned Pol beta inh 20%, POLK inh -7%, L3MBTL1 inh -7%, Pol iota inh -2%, Pol eta inh -17% and WRN helicase inh -14%.
